# RE007 growth inh: less growth of the S. pombe RE007 Vpr strain; S. pombe RE007 Vpr strain, BacTiter-Glo ATP luminescence, 24 h; Potency, µM (series often up to 92.2 µM), inactives show top-dose activity change, negative = less growth, actives largely listed as inhibitors; 360,000 tested, 0.21% active; active = well fitted falling curve with a large enough effect; inconclusive = small, poorly fitted or top-dose-only effect; inactive = no such curve, though single readings can be large or run the other way; note: nearly all actives have a fitted effect of over 50% in size
#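 Fission yeast RE007 carrying one integrated HIV-1 vpr copy, seeded at OD 0.01 in PMG+AL medium with 23 nL pinned compound. Grown 24 h at 30 degrees; viability read by BacTiter-Glo luminescence after 5 min.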
# Tb PYK inh: T. brucei pyruvate kinase inhibition | Q57TT1 | TbPYK enzyme, Kinase-Glo Plus ATP luminescence, 45 min | Potency, µM (doses to about 76.8 µM), without a hit: at the highest dose activity, negative = inhibition, usual class: inhibitors | 410,000 tested, 0.12% active | AID 624173; note: nearly all actives have a fitted effect of over 50% in size
#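 TbPYK + substrate in 50 mM TEA pH 7.2, 100 mM KCl, 10 mM MgCl2, 0.05% BSA, 0.01% Tween-20; cpd pinned; ADP 130 uM final; 45 min RT; Kinase-Glo Plus 10 min; luminescence endpoint.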
# AMA1 RON2 block: disrupts binding of P. falciparum AMA1 to RON2; AlphaScreen AMA1-biotinylated RON2 peptide binding; Potency, µM (doses to about 58.2 µM), for the others: at the highest dose activity change, negative = inhibition, usual class: inhibitors; 360,000 tested, 0.2% active; AID 720542;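 note: 0% = vehicle wells and -100% = peptide control; nearly all actives have a fitted effect of over 45% in size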
#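 AMA1 (3D7) with his tag at 25 nM final met compounds first, then biotinylated RON2 peptide at 25 nM; detection used donor plus acceptor beads, 10 µg/mL apiece, read by AlphaScreen after 30 min at room temperature.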
# VACV mCherry inh: inhibitors of vaccinia virus infection (mCherry reporter signal). Vaccinia virus mCherry reporter infection, fluorescence. Potency, µM (titrated, usually from 36.5 µM), for inactives: top-dose activity change, negative = inhibition, actives largely listed as inhibitors. 310,000 tested, 0.63% active; calls by dose curve; tested in A549 cells; note: nearly all actives have a fitted effect of over 35% in size
# LmPK inh: LmPK (Leishmania mexicana) enzyme inhibition; Potency, µM (series often up to 57.5 µM), for the others: at the highest dose activity change, negative = inhibition, most hits filed as inhibitors; purified LmPK, Kinase-Glo ATP luminescence, 1 h; 290,000 tested, 0.37% active; AID 1721; Q27686
# Target sequence (Q27686 whole entry, looked up): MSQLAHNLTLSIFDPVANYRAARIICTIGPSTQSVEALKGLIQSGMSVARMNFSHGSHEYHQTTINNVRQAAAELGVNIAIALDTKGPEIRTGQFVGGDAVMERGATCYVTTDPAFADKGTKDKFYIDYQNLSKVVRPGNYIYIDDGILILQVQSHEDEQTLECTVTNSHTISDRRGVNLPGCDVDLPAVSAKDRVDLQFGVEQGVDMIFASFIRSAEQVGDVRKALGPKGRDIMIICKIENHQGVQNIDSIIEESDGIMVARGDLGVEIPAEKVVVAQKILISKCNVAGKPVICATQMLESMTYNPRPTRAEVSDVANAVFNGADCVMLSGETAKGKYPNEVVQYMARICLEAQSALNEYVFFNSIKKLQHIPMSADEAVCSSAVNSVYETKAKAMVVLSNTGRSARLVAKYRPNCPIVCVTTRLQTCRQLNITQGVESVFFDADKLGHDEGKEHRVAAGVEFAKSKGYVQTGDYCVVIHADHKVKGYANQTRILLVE
#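 Purified LmPK (0.1 nM) converted ADP (0.1 mM) to ATP with PEP (0.5 mM) in imidazole buffer pH 7.2 with KCl and MgCl2, 1 h at room temperature. ATP was read by Kinase-Glo luminescence; data normalized to uninhibited and no-enzyme controls.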
# Vaccinia Venus: vaccinia inhibition (Venus reporter); Vaccinia virus Venus reporter expression, fluorescence; Potency, µM (series often up to 36.5 µM), for inactives: at the top dose activity change, negative = inhibition, actives largely listed as inhibitors; 330,000 tested, 0.46% active; calls by dose curve; tested in A549 cells; note: nearly all actives have a fitted effect of over 30% in size
# The depositor's hits bear a star; i = inactive; ? = inconclusive; . = no result shown; + = active, no number; [ ] = another dose, or the depositor's remark. Rows were chosen to be rich in hits. Some 1.3% of all compounds tested hit in one or more screens of this group. Unless noted, calls come from the whole dose curve; as a rule, active = well fitted curve in the direction sought with a large enough effect; inconclusive = small, poorly fitted or top-dose-only effect, or another doubt; inactive = no such curve, though single readings can be large; an effect the other way counts as inactive or inconclusive. Unless noted, % is set by controls: 0 for no effect and ±100 for the full control effect; potency is the fitted concentration of half-maximal effect.
SMILES,RE007 growth inh,Tb PYK inh,AMA1 RON2 block,VACV mCherry inh,LmPK inh,Vaccinia Venus
CN1C(=O)c2cccc(N(C)C)c2C1=O,-29%,2%,?,-9%,0%,-10%
CC(=O)OC(C)(C)/C=C/C(=O)[C@](C)(O)C1[C@H](O)C[C@@]2(C)C3CC=C4C(C=C(O[C@@H]5O[C@H](CO)[C@@H](O)[C@H](O)[C@H]5O)C(=O)C4(C)C)[C@]3(C)C(=O)C[C@]12C (some centres undefined),8%,-12%,5%,-12%,.,22µM*
O=C(O)c1ccccc1NC(c1ccccc1)c1ccc2cccnc2c1O (centres undefined),-9%,151%,-9%,8.9µM*,.,?
CCCCCc1ccc(OCCOCCn2c[n+](C)c3ccccc32)c(CCCCC)c1,?,-7%,-9%,16µM*,5%,11µM*
CCCC(=O)NC(c1ccccc1Cl)c1ccc2cccnc2c1O (centres undefined),-8%,-2%,47%,1µM*,6%,?
COc1ccc(C2c3[nH]c4ccccc4c3CCN2C(=O)c2ccc(=O)n(C)n2)c(F)c1 (centres undefined),-6%,-9%,0%,?,0%,-12%
COc1ccc2c(c1O)-c1cc(O)cc3c1[C@@H](C2)N(C)CC3,.,.,.,-9%,.,-11%
O=S1(=O)CCO[C@H]2CCCC[C@@H]2N1Cc1ccc(Cl)cc1,.,.,.,10µM*,.,?
COc1cccc(-c2nc3cc4c(cc3cc2CN(C(=O)c2cc(C)nn2C)C2CC2)CCC4)c1OC,.,.,.,-20%,.,-7%
Cc1ccc(O)c(-c2cc3ccccc3[nH]2)c1,35µM*,6%,?,.,-4%,.
Cc1cccn2c1nc(=S)n2C(=O)c1ccco1,4%,-25%,14%,i,10µM*,-12%
COc1cc(SC)ccc1C(=O)Nc1c(C)cccc1C,18%,1%,8%,-4%,7%,-13%
CN(C)c1ccc(N=Nc2ccccc2C(=O)OCC(=O)N2CCCC2)cc1,7%,-6%,?,-8%,-8%,-7%
CCc1cc(C(=O)N2CCc3c([nH]c4ccccc34)C2c2ccc(OC)cc2F)no1 (centres undefined),30%,-7%,-26%,11µM*,8%,-16%
CCOc1cc(OCC)cc(C(=O)Nc2cccc(-c3nc4ccccc4[nH]3)c2)c1,.,-1%,.,11µM*,.,11µM*
Nc1ccc2oc(-c3ccccc3Cl)cc(=O)c2c1O,0%,8%,-4%,0.79µM*,1%,0.89µM*
Cc1cccc(C(=O)NCc2nc(-c3cccc(NC(=O)c4ccoc4C)c3)oc2C)n1,.,.,.,-14%,.,-10%
CCN(c1ccc(C(O)(C(=O)OC)C(F)(F)F)cc1)S(=O)(=O)c1ccccc1 (centres undefined),8%,-4%,14%,0%,3%,-22%
Cc1ccc(C=C2C(=O)c3ccccc3C2=O)o1,-3%,?,-10%,i,4.5µM*,-5%
Cc1c(C(=O)N2CCCC2)sc2ncnc(NCCCN3CCOCC3)c12,.,.,.,i,.,0%
CO[C@H]1[C@H](NC(=O)c2ccsc2)c2ccccc2C12CCN(Cc1cccc3ncccc13)CC2,.,.,.,-13%,.,-4%
CCOc1ccc(OCc2cccc(C(=O)O)c2)cc1,?,?,0%,-20%,6.3µM*,-10%
CCc1ccc2oc(-c3cccc(N)c3)nc2c1,10µM*,-7%,-8%,-21%,?,-14%
O=C(N/N=C/c1cccc(O)c1)N/N=C/c1cccc(O)c1,-2%,-15%,-1%,i,1%,-4%
Cc1cccc(-n2ncc3c(N4CCOCC4)ncnc32)c1,-19%,-14%,14%,-3%,25µM*,-23%
SMILES,RE007 growth inh,Tb PYK inh,AMA1 RON2 block,VACV mCherry inh,LmPK inh,Vaccinia Venus
O=[N+]([O-])c1ccccc1S(=O)(=O)NCc1ccco1,0%,-5%,-3%,-10%,5%,-19%
COc1cccc(NC(=O)C2CC(=O)n3cnnc3S2)c1 (centres undefined),35µM*,-8%,?,1%,5%,-4%
CCn1c(-c2cccn(Cc3ccc(Cl)cc3Cl)c2=O)n[nH]c1=S,21%,5.6µM*,75%,-4%,11%,-6%
Cc1cccc(-c2n[nH]c(=S)n2Cc2ccccc2)c1,7%,?,0%,-16%,18µM*,-13%
CCCC(=O)O[C@]1(C(=O)COC(=O)CC)[C@@H](C)C[C@H]2[C@@H]3CCC4=CC(=O)C=C[C@@]4(C)[C@@]3(F)[C@H](O)C[C@@]21C,.,6%,.,.,.,.
Cc1ccccc1NC(=O)c1cc2ccccn2n1,-20%,11%,6%,.,13µM*,.
Cc1ccc(-n2c(SCC(=O)Nc3ccc(C(=O)O)cc3)nnc2-c2ccncc2)cc1,1%,2%,-5%,i,3%,-7%
O=S(=O)(NCc1cc(-c2ccccc2Cl)no1)c1ccc(Cl)cc1,32µM*,?,-2%,.,2%,.
CC(=O)Nc1c(O)cc(Br)c2nonc12,.,.,.,0%,.,-3%
CCOC(=O)c1cc2c(=O)n3ccccc3nc2n(Cc2ccco2)c1=NC(=O)c1cc(C)cc(C)c1,.,-10%,.,?,.,10µM*
CCOc1ccc(C(=O)Nc2ccc3nc(SCc4ccccc4)sc3c2)cc1,.,3%,.,?,.,10µM*
COc1ccc(OCc2cccc(C(=O)O)c2)cc1,-18%,-19%,-10%,-14%,16µM*,-10%
CN1CCN(Cc2cc(COCc3ccccc3)c3cccnc3c2O)CC1,-22%,-3%,-46%,28µM*,4%,?
COc1cccc(-c2nc3cc(SC)ccc3cc2CN(C(=O)c2sccc2C)C2CC2)c1,.,.,.,i,.,-14%
COc1cc(C2c3cc4c(cc3C(O)C3COC(=O)C23)OCO4)cc(OC)c1O (centres undefined),.,.,.,14µM*,.,?
CCOC(=O)c1c(NC(=O)c2cccs2)sc2c1CCCC2,0%,-7%,-13%,-18%,2%,-9%
CCn1nc(/C=C/c2ccccc2)nc2c(=O)n(C)c(=O)nc1-2,28µM*,-10%,11%,2.5µM*,5%,2.8µM*
O=C(CSc1nc2ccccc2o1)NC1CCCC1,-1%,-5%,32%,-7%,3%,0%
CCSc1nnc(NC(=O)NC(CC)(C(F)(F)F)C(F)(F)F)s1,4%,-11%,0%,.,-1%,28µM*
Cc1oc(-c2cccc(Cl)c2)nc1CN1CCC(C(=O)N2CCN(c3ccccc3F)CC2)CC1,6%,-7%,7%,?,-3%,16µM*

# From PubChem BioAssay
